Shown is part of a subset that was picked to be rich in hits.
PL biosyn Enam = animal cell phospholipid biosynthesis inhibition, Enamine screen; calls only at 10 µM; ZR-82 CHO cells, pyrene fatty acid UV survival, CellTiter Blue; peroxisome-deficient CHO-K1 mutant line; plus DGAT-1, DGAT-2 and ACAT inhibitors; AID 1347385; actives 0.4% (n = 20,000);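 active means cell survival signal 2 SD away from solvent-only control wells, confirmed on one or two retests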;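 further: 3 h compound exposure then viability read about one day after UV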
Calls only; n = inactive; + = active, no number.

SMILES	PL biosyn Enam
CN=c1scc(-c2ccc(OC(F)F)cc2)n1/N=C(\C)c1ccc(O)cc1O	+
Cn1cccc1C(=O)OCc1cc(=O)n2cc(Br)ccc2n1	n
CC1CCc2ccccc2N1S(=O)(=O)c1ccc(Cl)s1 (centres undefined)	n
Cn1cnnc1Sc1ccc(C2C=C(c3ccc(F)cc3)Nc3nc(C(F)(F)F)nn32)cc1[N+](=O)[O-] (centres undefined)	n
C(=C\c1nc2c(ccc3ccccc32)s1)/c1cccs1	n
Cc1[nH]c2ccccc2c1C(c1c(C)[nH]c2ccccc12)C(C)C	n
Oc1c(N=Nc2ccc3c(c2)OCO3)sc2ccccc12	n
Cc1cc(C=C2Sc3ccc4ccccc4c3N2C)cc(C)[n+]1CCCO	n
FC(F)n1c(-c2ccccc2)c(-c2ccccc2)n(C(F)F)c1=S	+
Cc1cc(Sc2nc(N)ncc2[N+](=O)[O-])ncn1	n
Cc1nn(CC(=O)NC2CCCCC2)c(C)c1S(=O)(=O)NC(C)(C)C	n
CN(Cc1nc2sc3c(c2c(=O)[nH]1)CCC3)C1CCS(=O)(=O)C1 (centres undefined)	n
O=S(=O)(NC(=S)NC1CCCCC1)c1cccs1	n
FC(F)(F)c1cccc(/C=N/Nc2nncc3ccccc23)c1	n
Cn1cnc2c1c(=O)n(CCCSc1n[nH]c(-c3cccs3)n1)c(=O)n2C	n
COc1ccc(OC)c(N=Nc2c(C)nn(-c3ccccc3)c2N)c1	n
S=C(NNc1ccnc2cc(Cl)ccc12)NC1CCCCC1	n
Cc1[nH]c2ccccc2c1N=Nc1ccc(F)cc1	+
C=CCNC(=S)N/N=C1\CCS(=O)(=O)c2ccccc21	n
CCNC(=S)N/N=C/C1=CCC2CC1C2(C)C (centres undefined)	n
CC1(C)C2CC=C(/C=N/NC(N)=S)C1C2 (centres undefined)	n
Cn1c(-c2ccccc2)c(/C=N/Nc2nncc3ccccc23)c2ccccc21	+
CN1/C(=C\C=N\N=C2c3ccccc3-c3ccccc32)C(C)(C)c2ccccc21	+
Cc1ncc([N+](=O)[O-])n1CCOC(=O)NC(N1CCOCC1)C(Cl)(Cl)Cl (centres undefined)	n
Clc1ccc(NN=C2c3ccccc3-c3ccccc32)cc1Cl	n
SMILES	PL biosyn Enam
Cc1sc2ncnc(NCC(C)O)c2c1C (centres undefined)	n
Cc1cc(C(C)(C)C)cc(C)c1CSc1ncnc2ccccc12	n
C(=N\N=C\c1nc(-c2ccccc2)n2ccccc12)/c1nc(-c2ccccc2)n2ccccc12	n
Clc1ccccc1NN=C1c2ccccc2-c2ccccc21	n
CN1/C(=C\C(=O)C2CC2)C(C)(C)c2ccccc21	n
O=C1C(=O)N(CN2CCN(C(=O)C3CC3)CC2)c2cc(F)ccc21	n
Cc1sc2ncnc(NC3CCC(O)CC3)c2c1C (centres undefined)	n
Brc1ccccc1-c1nnc(SCc2nnc(-c3ccco3)o2)o1	n
Cc1cc(C(C)(C)C)cc(C)c1CSc1nc(=S)c2ccccc2[nH]1	n
CCN(CC)c1ccc2c(c1)OC(=O)N(c1ccc(Cl)c(Cl)c1)P2(=Nc1ccc([N+](=O)[O-])cc1)N(CC)CC (centres undefined)	n
CCNC(=S)N/N=C(\C)c1cccs1	n
Cc1[nH]c2ccccc2c1N=Nc1ccccc1F	n
O=C(c1ccccc1)C(Sc1nnc(-c2ccc3c(c2)OCO3)o1)c1ccccc1 (centres undefined)	+
Cc1ccc(-c2nnc(-n3nnc4cc(C)c(C)cc43)c3ccccc23)cc1C	n
Clc1ccc(Cl)c(-c2nnc3n2-c2ccccc2SC3)c1	n
O=c1cc(CN2CCN(c3ccc([N+](=O)[O-])cc3)CC2)c2cc3c(cc2o1)CCC3	n
CN(C)c1ccc(/C=N/NC2=Nc3cccc4cccc2c34)cc1	n
CCn1c(C)cc(C(=O)CN2C(=O)NC3(CCC(C)CC3)C2=O)c1C (centres undefined)	n
Fc1cccc(F)c1/C=N/n1c(-c2cc3ccccc3o2)csc1=NCCc1ccccc1	+
Oc1ccc2ccccc2c1N=Nc1ccc2c(c1)OCCO2	+
CN(N=Cc1sc2ccccc2c1O)c1ccccc1	n
Cc1cc(-c2csc(-c3cccs3)n2)c(C)n1-c1ncn[nH]1	n
CC1(C)C2CC=C(/C=N/NC(=S)NC3CCCCC3)C1C2 (centres undefined)	+
Nc1[nH]c(=O)[nH]c(=O)c1N=Nc1ccc2c(c1)OCCO2	n
Fc1ccc2c(c1)/C(=N\Nc1nc3ccccc3s1)CCS2	+
SMILES	PL biosyn Enam
Clc1ccc(C2Nc3ccc(Cl)cc3C(c3ccccc3)O2)cc1 (centres undefined)	n
CCOP(=O)(OCC)C1(C)N(C)c2ccc(N=Nc3ccc([N+](=O)[O-])cc3)cc2C1(C)C (centres undefined)	+
Brc1ccc(/C=N/NC2=Nc3cccc4cccc2c34)cc1	n
O=c1[nH]c2ccnc([N+](=O)[O-])c2[nH]1	n
CN=c1scc(-c2ccc(C)cc2)n1/N=C/c1ccc(Br)cc1	n
CN=c1scc(-c2ccc(F)cc2)n1/N=C(\C)c1ccc(O)cc1O	n
O=C(NNc1ccnc2cc(Cl)ccc12)c1ccc(=O)[nH]n1	n
CSc1ccccc1N=C/C=C1/N(C)c2ccccc2C1(C)C	n
O=c1oc2ccc3ccccc3c2cc1-c1csc(-c2cc3ccccc3oc2=O)n1	n
Cc1cc(Sc2ncnc(N)c2[N+](=O)[O-])ncn1	+
O=S1(=O)CC/C(=N/Nc2nc3ccccc3s2)c2cc(F)ccc21	+
Cc1ccc(-c2nnc(N/N=C/c3c(-c4ccccc4)nc4ccccn34)c3ccccc23)cc1C	+
CCN(CC)c1ccc2c(c1)OC(=O)N(c1ccc(Cl)c(Cl)c1)P2(=S)OC1CC(C)CCC1C(C)C (centres undefined)	n
Cc1nc(N)sc1C	n
c1ccc(NNC2=Nc3cccc4cccc2c34)cc1	+
CN(C)c1ccc(/C=C/c2ccc3ccccc3[n+]2C)cc1	n
C=C(C)CN=c1scc(C)n1/N=C/c1sccc1C	n
c1ccc2sc(NN=C3CCCCCC3)nc2c1	n
O=[N+]([O-])c1ccc(N=Nc2ccc(N(CCO)CC(F)(F)C(F)F)cc2)c(Cl)c1	+
CC(C)C[N+]1=C2SCCCN2C(O)(c2ccc(OC(F)F)cc2)C1 (centres undefined)	n
Cc1ccc(S(=O)O)cc1[N+](=O)[O-]	n
Cc1ccc(C(=O)C(C)Sc2nnc(-c3ccc4c(c3)OCO4)o2)cc1C (centres undefined)	n
NC(=O)N/N=C1\CCS(=O)(=O)c2ccc(F)cc21	n
O=[N+]([O-])c1cccc(NN=C2c3ccccc3-c3ccccc32)c1	n
Fc1ccc(NC(=S)Nc2ccc(Cl)c(Cl)c2)cc1Cl	n
SMILES	PL biosyn Enam
COc1cc(NS(=O)(=O)c2ccc(OC(F)(F)F)cc2)cc(OC)c1	n
C=C(C)CNC(=S)N/N=C/C1=CCC2CC1C2(C)C (centres undefined)	n
Cc1cc(C(C)(C)C)cc(C)c1C[n+]1ccc2ccccc2c1	+
CN(C)c1ccc(/C=C/c2cccc[n+]2C)cc1	n
FC(F)n1c(=S)n(C(F)F)c2ccccc21	n
O=C(N/N=C1\CCSc2ccc(F)cc21)C1COc2ccccc2O1 (centres undefined)	n
Nc1c(C(=O)c2cccs2)sc2nc3c(c(-c4ccco4)c12)CCCCC3	n

Screening data: PubChem BioAssay, Zoeller Lab, School of Medicine, Boston University
